# Shown are actives, neighbours in structure and some others; about 22% of the full set was active somewhere.
# Pf growth 96h – P. falciparum growth inhibition at 96 hour, primary screen for plastid delayed-death inhibitors; 320,000 tested, 6.9% active; P. falciparum luciferase reporter growth, 96 h; AID 504834; Potency, µM (series often up to 28.7 µM), for inactives: at the highest dose activity change, negative = inhibition, actives largely listed as inhibitors; note: potency is the fitted concentration of half-maximal effect; % is set by controls: 0 for no effect and ±100 for the full control effect
#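 Parasite growth measured via integrated firefly luciferase reporter in P. falciparum. Infected erythrocytes at 2% hematocrit, 0.05% parasitemia final were treated 96 hours at 37 C under 5% CO2, and luminescence was read.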
# Shiga toxin inh – inhibitors of Shiga toxin in Vero cells; Vero cells, Shiga toxin protein synthesis inhibition reporter; inhibition, % at 38.7 µM; 290,000 tested, 9.2% active; in the data active = inhibition mostly above about 28%, no sharp cut-off; inactive = mostly below about 43%; note: 0% is about no effect
# CHX counter – counter-screen hit for Shiga toxin inhibitors, cycloheximide; cell reporter, cycloheximide protein synthesis inhibition counterscreen; max response, %; 300,000 tested, 12% active; in the data active = max response mostly above about 13%, no sharp cut-off; inactive = mostly below about 14%; note: read at 38.3 µM for the half of the compounds with a filed dose; 0% is about no effect
# LmPK inhibitor – inhibitors of Leishmania mexicana pyruvate kinase. Potency, µM (titrated, usually from 57.5 µM), for the others: at the highest dose activity change, negative = inhibition, actives largely listed as inhibitors. purified LmPK, Kinase-Glo ATP luminescence, 1 h. AID 1721. 290,000 tested, 0.37% active; note: potency is the fitted concentration of half-maximal effect; % is set by controls: 0 for no effect and ±100 for the full control effect
# Target sequence (Q27686 whole entry, looked up): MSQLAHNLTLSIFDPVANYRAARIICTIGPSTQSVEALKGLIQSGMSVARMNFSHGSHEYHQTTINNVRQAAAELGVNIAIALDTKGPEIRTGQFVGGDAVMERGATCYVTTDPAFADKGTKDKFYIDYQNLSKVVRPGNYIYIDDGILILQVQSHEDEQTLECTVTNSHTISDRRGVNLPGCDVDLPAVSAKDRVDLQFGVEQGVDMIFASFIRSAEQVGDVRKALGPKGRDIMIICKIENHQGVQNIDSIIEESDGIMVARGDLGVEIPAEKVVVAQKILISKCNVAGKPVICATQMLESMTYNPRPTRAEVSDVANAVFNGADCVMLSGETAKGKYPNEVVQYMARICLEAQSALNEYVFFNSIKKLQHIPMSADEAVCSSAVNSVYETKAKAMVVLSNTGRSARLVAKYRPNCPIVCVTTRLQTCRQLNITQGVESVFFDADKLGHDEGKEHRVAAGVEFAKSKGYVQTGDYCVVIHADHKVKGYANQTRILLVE
#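 Pyruvate kinase activity monitored as ATP production (luciferase luminescence). Conditions: 0.1 nM enzyme, 0.5 mM PEP, 0.1 mM ADP, 1 h, RT; normalized against uninhibited and no-enzyme wells.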
# Pf growth 48h – P. falciparum growth inhibition at 48 hours (one generation). P. falciparum luciferase growth in erythrocytes, 48 h. 310,000 tested, 5.9% active. Potency, µM (highest dose often 28.7 µM), for the others: top-dose activity change, negative = inhibition, most hits filed as inhibitors. AID 504832; note: potency is the fitted concentration of half-maximal effect; % is set by controls: 0 for no effect and ±100 for the full control effect
#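 Luciferase-expressing parasites in RBCs, 2% Hct / 0.1% parasitemia final; RPMI 1640 + 0.5% Albumax; 37 C, 5% CO2, one generation; luminescence read-out, lower signal = inhibition.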
# Numbers without * were called inactive; ? = inconclusive; . = no result shown; ! = a repeat was not active; [ ] = remark or other dose. Unless noted, calls come from the whole dose curve; as a rule, active = well fitted inhibition curve with a large enough effect; inconclusive = small, poorly fitted or top-dose-only effect, or another doubt; inactive = no such curve, though single readings can be large or run the other way.
SMILES,Pf growth 96h,Shiga toxin inh,CHX counter,LmPK inhibitor,Pf growth 48h
O=C(NCc1ccc(F)cc1)c1cnn2ccccc12,297%,68,30*,8%,.
CCOC(=O)c1sc(=S)n(-c2ccc(C)cc2)c1N,?,27,7,-1%,?
COc1cc(-c2nc3ccc(C)cn3c2Nc2ccc3c(c2)OCCO3)ccc1O,13µM*,2,13,5%,12µM*
CCOC(=O)C1(Cc2ccccc2C)CCCN(C(=O)c2ccc(OC)o2)C1 (configuration not stated),?,-9,7,-4%,?
CSCCC(=O)N1CCCC(N(C)CCc2ccccc2)C1 (configuration not stated),?,-9,-3,3%,?
COC(=O)Cn1nnc2c(cnn2-c2ccccc2)c1=O,64%,53,25*,-5%,20%
O=C(CN1CCN(C(c2ccccc2)c2ccccc2)CC1)N1N=CCC1c1ccccc1 (configuration not stated),12µM*,-15,1,-4%,?
COC(=O)[C@@]1(Cc2ccc(OC)cc2)[C@H]2c3cc(C(=O)N4CCCC4)n(CCSCCO)c3C[C@H]2CN1C(=O)c1ccccc1,1.7µM*,-7,-3,3%,1µM*
O=C1CCC(C(=O)N2CCCCO2)CN1Cc1cccc(F)c1 (configuration not stated),?,9,11,-5%,8%
Cc1ccc2[nH]c(C)c(/C=C/c3cc[n+](C)cc3)c2c1,32%,16,-1,1%,?
CCCCn1c(=O)c(C(=O)c2ccccc2)nc2ccccc21,6%,18,11,-2%,-3%
O=c1ccn(Cc2ccccc2)cc1,64%,-6,-4,-1%,44%
COCc1cc(=O)n2[nH]c(C(C)(C)C)cc2n1,36%,2,1,3%,?
CCOC(=O)c1sc(NC(=O)Cc2ccc(C)cc2)nc1C,15%,21,14,0%,-2%
COc1ccc(CC(=O)N2CCN(c3ccccc3F)CC2)cc1OC,22%,-4,-2,-4%,7%
O=C(CSC1=NCCN1)NC(c1ccccc1)c1ccccc1,-20%,4,3,12%,?
COc1ccc(CCNC(=O)c2cc3c(=O)n4ccccc4nc3n(CC3CCCO3)c2=N)cc1OC (configuration not stated),?,21,8,0%,?
Fc1ccc(CO/N=C/C2=C(Cl)c3ccccc3CC2)cc1,11%,80*,12*,-7%,40%
N=c1oc2ccc3ccccc3c2cc1-c1nnc2n1CCCCC2,9.3µM*,5,9,-1%,41%
COc1ccc(C(=O)O/N=C(\N)c2ccccc2Cl)cc1OC,5.2µM*,159*,33*,2%,10%[0.00184 µM]
COC(=O)c1ccc(Cn2nnc3ccccc3c2=O)o1,-23%,3,-2,0%,0%
Cc1cccc(NC(=S)NCC23C=CC(O2)C2C(=O)N(c4ccc(Cl)cc4)C(=O)C23)c1 (configuration not stated),34%,-7,6,-6%,-7%
CC(C)[C@H](NC(=O)c1cccc(S(=O)(=O)N2CCCC2)c1)c1nc2ccccc2[nH]1,-38%,-6,-3,1%,?
COc1ccc(N2CCN(S(=O)(=O)c3c(C)nc4sccn4c3=O)CC2)cc1,4.1µM*,3,-3,0%,5%
Cc1cccc(-c2nc(C#N)c(N3CCCCC3)o2)c1,72%,37*,27*,-2%,98%
SMILES,Pf growth 96h,Shiga toxin inh,CHX counter,LmPK inhibitor,Pf growth 48h
COc1ccccc1C(NC(C)=O)c1cc(Cl)c2cccnc2c1O (configuration not stated),10%,-7,-3,8%,14%[0.00184 µM]
O=C(CSc1nnc(NC(=O)c2ccccc2F)s1)NCc1ccc(F)cc1,47%,107*,41*,1%,71%
O=C(/C=C/c1ccc(Cl)cc1Cl)Nc1ccc(CN2CCOCC2)cc1,?,2,2,1%,?
Nc1cc(C(=O)O)c(Oc2ccc(Cl)cc2Cl)cc1C(=O)O,?,-18,-1,5%,-1%
CCOc1c(Br)cc(CNc2ccc3c(c2)OCCO3)cc1OC,0.83µM*,97*,49*,11%,.
Cn1c(SCC(=O)N(C2CCCCC2)C2CCCCC2)nnc1-c1cccs1,.,-4,-2,-2%,12µM*
O=C(Nc1cccs1)Nc1c(F)c(F)c(F)c(F)c1F,89%,-10,-2,0%,?
CC1CCCCN1S(=O)(=O)c1ccc(S(=O)(=O)N2CCN(C)CC2)cc1 (configuration not stated),?,-10,-3,-5%,25%
Cc1ccc(CN=c2c([N+](=O)[O-])nn(-c3ccc4c(c3)OCCO4)n2O)cc1,?,164*,73*,-1%,94%
O=C(NC1=NCCS1)c1sc2cc(F)ccc2c1Cl,76%,96*,77*,4%,141%
CCOC(=O)c1ccc2ncc(C(=O)OCC)c(NCc3ccco3)c2c1,1.7µM*,13,27*,7%,.
CN(C)/C=C(\C#N)C(N)=C(C#N)C#N,59%,18,-1,1%,?
CCCCn1nc(C(=O)Nc2nc3c(s2)CCCC3)c2ccccc2c1=O,6.6µM*,-13,7,2%,?
CCOc1cc(CNc2ncnc3nc[nH]c23)ccc1OC,-11%,-5,-2,-2%,-1%
O=c1c2sccc2nc(SCc2ccc([N+](=O)[O-])cc2)n1Cc1ccccn1,-16%,62*,26*,0%,5%
COC(=O)C1CCN(C(=O)C2CCN(C(=O)[C@@H](NS(=O)(=O)c3ccc(C)cc3)C(C)C)CC2)CC1,?,4,-1,-11%,?
Cc1cccc(NC(=S)NC(=O)/C=C/c2ccco2)c1,14%,32,10,-1%,11%
Cc1ccc(-c2nc(CS(=O)(=O)CC(=O)N3CCc4ccccc4C3)c(C)o2)cc1,13µM*,1,-2,-7%,-18%
Cc1cccc(CSc2nnc(-c3ccco3)n2C)c1,.,42,22*,-1%,-24%
CCc1ccc(CCC(=O)Nc2ccc(C(=O)O)cc2)o1,?,-7,-5,-5%,17%
Cc1cccc(O)c1,.,-3,-5,.,.
Oc1ccc(COCc2ccccc2)c2cccnc12,4.1µM*!,147*,68*,-8%,3.3µM*
Cc1nnc(SCC(=O)NNC(=O)c2ccco2)s1,23%,.,.,.,?
Cc1cc(C)cc(N(CC(=O)NCc2ccccc2)C(=O)CCC(=O)Nc2ccccn2)c1,5%,-7,-8,2%,2.1µM*
COc1cccc(OCCn2cc(C(C)=O)c3ccccc32)c1,?,.,12,0%,9.3µM*
Cc1ccc(NC(=O)CCN2CCN(C/C=C/c3ccccc3)CC2)cc1C,89%,-15,2,5%,6.6µM*
O=C(COc1ccccc1)NC(=S)N1CCc2ccccc21,90%,38*,40*,-3%,38%
CCOC(=O)c1ccc(N2CCOCC2)c(NC(=O)c2ccc3c(c2)OCO3)c1,?,-4,-1,-2%,?
